According to the antibiotic and cytotoxicity screens of Wong et al. (2023):
Screen size: about 39,000 compounds; about 3,300 (8.5%) were called active. The sample as a whole holds a higher share of actives than the screen did.

These molecules were tested on HepG2 (assay: cytotoxicity call (relative viability < 0.9)). Conditions: 10 µM.
In the case of `C[C@H](CO)N1C[C@H](C)[C@H](CN(C)C(=O)Nc2ccc3c(c2)OCO3)Oc2ccc(NC(=O)Nc3cccc4ccccc34)cc2C1=O`, the cytotoxicity call is reported as “inactive”.
In the case of `C[C@H](CO)N1C[C@H](C)[C@H](CN(C)C(=O)Nc2cccc(Cl)c2Cl)OCc2ccccc2-c2c(n(C)c3ccccc23)C1=O`, the cytotoxicity call is reported as “inactive”.
In the case of `COc1ccc(CN(C)C[C@@H]2OCCCC[C@@H](C)Oc3ccc(NS(=O)(=O)c4c(C)noc4C)cc3C(=O)N([C@H](C)CO)C[C@H]2C)cc1`, the cytotoxicity call is reported as “inactive”.
In the case of `COc1cccc(C#Cc2ccc3c(c2)O[C@@H](CN(C)C(=O)CN2CCOCC2)[C@H](C)CN([C@@H](C)CO)S3(=O)=O)c1`, the cytotoxicity call is reported as “inactive”.
In the case of `C[C@H]1CCCCO[C@@H](CN(C)S(=O)(=O)c2ccc(F)cc2)[C@@H](C)CN([C@@H](C)CO)C(=O)c2cc(NC(=O)NC3CCCCC3)ccc2O1`, the cytotoxicity call is reported as “inactive”.
In the case of `COc1cc(OC)c(NC(=O)Cn2c(=O)n(-c3ccc(CC(=O)NC[C@H]4CCCO4)cc3)c(=O)c3ccccc32)cc1Cl`, the cytotoxicity call is reported as “inactive”.
`C[C@@H]1CN([C@@H](C)CO)C(=O)Cc2cc(NC(=O)Nc3cccc4ccccc34)ccc2O[C@H]1CN(C)CC1CCCCC1` was tested, and the cytotoxicity call was “inactive”.
`C[C@@H]1CN([C@@H](C)CO)C(=O)c2ccccc2-c2ccccc2CO[C@H]1CN(C)Cc1ccccc1C(F)(F)F` was tested, and the cytotoxicity call was “inactive”.
For `CC(C)NC(=O)NCC[C@@H]1CC[C@@H](NC(=O)CN(C)C)[C@@H](CO)O1`, the cytotoxicity call was “inactive”.
With `COc1cccc(S(=O)(=O)Nc2ccc3c(c2)[C@H]2C[C@@H](CC(=O)NC4CCCCC4)O[C@@H](CO)[C@H]2O3)c1` the cytotoxicity call was “inactive”.
In the case of `Cc1noc(C)c1S(=O)(=O)N(C)C[C@@H]1OCCCC[C@@H](C)Oc2ccc(NC(=O)Nc3ccccc3)cc2C(=O)N([C@@H](C)CO)C[C@@H]1C`, the cytotoxicity call is reported as “inactive”.
In the case of `Cc1cccc(S(=O)(=O)N2C[C@@H](O)COC[C@@H]3O[C@H](CC(=O)NCc4ccncn4)CC[C@H]32)c1`, the cytotoxicity call is reported as “inactive”.
`O=C(CCCCCCC(=O)Nc1ccccc1O)N/N=C/c1cc(Br)c(O)c(Br)c1` was tested, and the cytotoxicity call was “inactive”.
For `C[C@H]1CCCCO[C@@H](CN(C)C(=O)Nc2cccc3ccccc23)[C@@H](C)CN([C@@H](C)CO)C(=O)c2cc(NC(=O)Cc3ccccc3)ccc2O1`, the cytotoxicity call was “active”.
`C[C@@H]1CCCCO[C@H](CN(C)Cc2ccc3c(c2)OCO3)[C@H](C)CN([C@@H](C)CO)C(=O)c2cc(NC(=O)Cc3ccccc3)ccc2O1` was tested, and the cytotoxicity call was “inactive”.
`COc1ccc([C@H]2C/C=C\C[C@H](c3cccc(Cl)c3)NC(=O)[C@@H](c3ccccc3)CC(=O)N2)c(OC)c1` was tested, and the cytotoxicity call was “inactive”.
With `C[C@H](CO)N1C[C@H](C)[C@@H](CN(C)C(=O)Nc2cccc3ccccc23)Oc2ccc(NC(=O)Nc3ccccc3)cc2C1=O` the cytotoxicity call was “inactive”.
For `C[C@H](CO)N1C[C@H](C)[C@H](CN(C)Cc2ccc(C(F)(F)F)cc2)Oc2ccc(NC(=O)Nc3ccc4c(c3)OCO4)cc2CC1=O`, the cytotoxicity call was “inactive”.
For `COCCNC(=O)C[C@@H]1C[C@@H]2c3cc(NC(=O)COC)ccc3O[C@@H]2[C@@H](CO)O1`, the cytotoxicity call was “inactive”.
For `C=C[C@](C)(O)CCC[C@H](C)CCC[C@H](C)CCCC(C)C`, the cytotoxicity call was “inactive”.
For `O=S(=O)(NCCCN(CCCc1ccccc1)CCCc1ccccc1)c1cccc2cnccc12`, the cytotoxicity call was “inactive”.
`CC1CCC2(C(=O)O)CCC3(C)C(=CCC4C5(C)CCC(O)C(C)(C)C5CCC43C)C2C1C` (stereo unspecified) was tested, and the cytotoxicity call was “active”.
In the case of `CC(C)NC(=O)Nc1ccc2c(c1)C(=O)N([C@@H](C)CO)C[C@H](C)[C@@H](CN(C)Cc1ccc(C(F)(F)F)cc1)OCCCC[C@H](C)O2`, the cytotoxicity call is reported as “active”.
For `CC(C)c1cn(CC[C@H]2CC[C@H](N)[C@@H](CO)O2)nn1`, the cytotoxicity call was “inactive”.
`C[C@@H]1CCCCO[C@H](CN(C)CC2CC2)[C@@H](C)CN([C@H](C)CO)C(=O)c2cc(NC(=O)Nc3ccc4c(c3)OCO4)ccc2O1` was tested, and the cytotoxicity call was “inactive”.
With `CC(=O)C1CCC2C3CC=C4CC(O)CCC4(C)C3CCC12C` (stereo unspecified) the cytotoxicity call was “inactive”.
`Cc1ccc(S(=O)(=O)Nc2ccc3c(c2)C(=O)N([C@@H](C)CO)C[C@H](C)[C@H](CN(C)C(=O)Nc2c(C)noc2C)OCCCC[C@@H](C)O3)cc1` was tested, and the cytotoxicity call was “inactive”.
With `C[C@H](CO)N1C[C@H](C)[C@H](CN(C)C(=O)Nc2ccccc2)Oc2ccc(NC(=O)CCN3CCOCC3)cc2C1=O` the cytotoxicity call was “inactive”.
In the case of `C[C@H]1CCCCO[C@@H](CN(C)S(=O)(=O)c2cn(C)cn2)[C@@H](C)CN([C@@H](C)CO)C(=O)c2cc(NC(=O)Nc3ccc(C(F)(F)F)cc3)ccc2O1`, the cytotoxicity call is reported as “active”.
`C[C@H]1CN([C@@H](C)CO)C(=O)c2cccc(NC(=O)c3ccc(-c4nccs4)cc3)c2O[C@H]1CN(C)C(=O)Nc1cccc2ccccc12` was tested, and the cytotoxicity call was “inactive”.
With `C=CCC[C@@H](Cc1ccc(F)cc1)C(=O)OC[C@H](Cc1c[nH]c2ccccc12)NC(=O)[C@@H](CC=C)CC(=O)N[C@@H](CO)Cc1ccccc1` the cytotoxicity call was “active”.
`O=C1/C(=C/C=C/c2ccco2)CCC/C1=C\C=C\c1ccco1` was tested, and the cytotoxicity call was “inactive”.
In the case of `COc1cccc(C#Cc2ccc([C@H]3[C@H](CO)N4C(=O)CN(S(=O)(=O)c5ccccc5C)C[C@@H]34)cc2)c1`, the cytotoxicity call is reported as “inactive”.
For `C[C@H]1CN([C@@H](C)CO)C(=O)Cc2cc(NC(=O)Cc3cn(C)c4ccccc34)ccc2O[C@@H]1CN(C)Cc1ccc(C(F)(F)F)cc1`, the cytotoxicity call was “active”.
`N[C@@H](Cc1cc(I)c(Oc2ccc(O)c(I)c2)c(I)c1)C(=O)O` was tested, and the cytotoxicity call was “inactive”.
`Cc1ccc(S(=O)(=O)N(C)C[C@H]2Oc3ccc(NS(=O)(=O)c4c(C)noc4C)cc3C(=O)N([C@@H](C)CO)C[C@H]2C)cc1` was tested, and the cytotoxicity call was “inactive”.
For `Cc1c(CN2CCC(Nc3ncnc4sc(CC(F)(F)F)cc34)CC2)ccc2c1cc(C#N)n2Cc1cn[nH]c1`, the cytotoxicity call was “active”.
In the case of `C[C@H]1CN([C@@H](C)CO)C(=O)c2cc(NC(=O)Cc3cn(C)c4ccccc34)ccc2O[C@@H]1CN(C)S(C)(=O)=O`, the cytotoxicity call is reported as “inactive”.
For `Cc1ccc(S(=O)(=O)Nc2ccc3c(c2)C(=O)N([C@@H](C)CO)C[C@H](C)[C@@H](CN(C)C(=O)Cc2ccccc2)OCCCC[C@H](C)O3)cc1`, the cytotoxicity call was “inactive”.
In the case of `CSc1ccc2c(c1)N(CCC1CCCCN1C)c1ccccc1S2.Cl` (stereo unspecified), the cytotoxicity call is reported as “active”.
In the case of `COc1ccc(NC(=O)N(C)C[C@H]2OCCCC[C@H](C)Oc3ccc(NC(=O)Cc4ccccc4)cc3C(=O)N([C@H](C)CO)C[C@H]2C)cc1`, the cytotoxicity call is reported as “inactive”.
`O=C1N(Cc2ccccc2)Cc2ccccc2[C@H]2OC(c3ccc(OCCCO)cc3)=N[C@@]12Cc1ccccc1` was tested, and the cytotoxicity call was “inactive”.
For `OC[C@@H](O)CN1CCN(c2ccccc2)CC1`, the cytotoxicity call was “inactive”.
`CCCC#Cc1ccc2c(c1)O[C@@H](CN(C)S(=O)(=O)c1cccc(F)c1)[C@H](C)CN([C@@H](C)CO)S2(=O)=O` was tested, and the cytotoxicity call was “inactive”.
With `C[C@@H]1CCCCO[C@H](CN(C)C(=O)Nc2ccc(C(F)(F)F)cc2)[C@H](C)CN([C@@H](C)CO)C(=O)c2cc(NS(=O)(=O)c3cccs3)ccc2O1` the cytotoxicity call was “inactive”.
`COC1OC2OC3(C)CCC4C(C)CCC(C1C)C24OO3` (stereo unspecified) was tested, and the cytotoxicity call was “inactive”.
For `C[C@H](CO)N1C[C@H](C)[C@@H](CN(C)S(=O)(=O)c2ccccc2F)Oc2ncc(Br)cc2C1=O`, the cytotoxicity call was “inactive”.
In the case of `CO[C@H]1C[C@H](O[C@@H]2/C(C)=C/C[C@@H]3C[C@@H](C[C@]4(CC[C@H](C)[C@@H](C5CCCCC5)O4)O3)OC(=O)[C@@H]3C=C(C)/C(=N/O)[C@H]4OC/C(=C\C=C\[C@@H]2C)[C@]43O)O[C@@H](C)[C@@H]1O`, the cytotoxicity call is reported as “active”.
With `CC(C)NC(=O)Nc1ccc2c(c1)CC(=O)N([C@@H](C)CO)C[C@H](C)[C@H](CN(C)Cc1ccc(Oc3ccccc3)cc1)O2` the cytotoxicity call was “inactive”.
In the case of `O=C(C[C@H]1C=C[C@@H](NC(=O)c2ccc3c(c2)OCO3)[C@@H](CO)O1)NCc1ccc(Oc2ccccc2)cc1`, the cytotoxicity call is reported as “inactive”.
With `CNC(=O)c1c(O)c2ccccc2n(C)c1=O` the cytotoxicity call was “active”.
`C[C@@H]1CCCCO[C@@H](CN(C)Cc2ccncc2)[C@@H](C)CN([C@H](C)CO)C(=O)c2cc(NC(=O)C3CCCCC3)ccc2O1` was tested, and the cytotoxicity call was “inactive”.
`Nc1ccc(CCNc2ncnc3c2ncn3[C@@H]2O[C@H](CO)[C@@H](O)[C@H]2O)cc1` was tested, and the cytotoxicity call was “inactive”.
In the case of `Cc1ccc(S(=O)(=O)n2cc([C@H]3CC(=O)N(C(=O)OCc4ccccc4)[C@H]3C(=O)Nc3cccc4cccnc34)c3ccccc32)cc1`, the cytotoxicity call is reported as “inactive”.
With `C[C@@H]1CN([C@@H](C)CO)C(=O)c2cc(NC(=O)Nc3ccc(F)cc3)ccc2O[C@@H]1CN(C)S(C)(=O)=O` the cytotoxicity call was “inactive”.
For `O=C(COP(=O)(O)O)[C@H](O)[C@@H](O)COP(=O)(O)O`, the cytotoxicity call was “inactive”.
`CC1CCC2C(C)C(OC(=O)CCC(=O)O)OC3OC4(C)CCC1C32OO4` (stereo unspecified) was tested, and the cytotoxicity call was “active”.
In the case of `NCC(=O)NC1CCCCC1`, the cytotoxicity call is reported as “inactive”.
With `CNC(=O)C[C@H]1CC[C@H]2[C@@H](COC[C@@H](O)CN2C(=O)c2ccc3c(c2)OCO3)O1` the cytotoxicity call was “inactive”.
In the case of `CC(C)NC(=O)Nc1ccc2c(c1)C(=O)N([C@H](C)CO)C[C@H](C)[C@H](CN(C)S(C)(=O)=O)OCCCC[C@H](C)O2`, the cytotoxicity call is reported as “inactive”.
In the case of `COc1ccc(C(=O)Nc2ccc(CN3C(=O)[C@@]4(O[C@@H](CC(=O)N5Cc6ccccc6C[C@H]5CO)[C@H]([Si](C)(C)c5ccc(OC)cc5)[C@H]4C)c4ccccc43)cc2)cc1`, the cytotoxicity call is reported as “inactive”.
`COc1ccc(NC(=O)Nc2ccc3c(c2)C(=O)N([C@@H](C)CO)C[C@H](C)[C@@H](CN(C)C(=O)CCC(F)(F)F)OCCCC[C@@H](C)O3)cc1` was tested, and the cytotoxicity call was “inactive”.
`C[C@H](CO)N1C[C@H](C)[C@@H](CN(C)Cc2ccc(Oc3ccccc3)cc2)Oc2ccc(NC(=O)NC3CCCCC3)cc2CC1=O` was tested, and the cytotoxicity call was “inactive”.
For `Cc1ccc(S(=O)(=O)Nc2ccc3c(c2)C(=O)N([C@@H](C)CO)C[C@@H](C)[C@@H](CN(C)C(=O)Nc2ccccc2)OCCCC[C@H](C)O3)cc1`, the cytotoxicity call was “inactive”.
In the case of `O=C(C[C@H]1CC[C@@H]2[C@H](COC[C@@H](O)CN2Cc2cc(F)ccc2F)O1)N[C@H]1CCN(Cc2ccccc2)C1`, the cytotoxicity call is reported as “active”.
For `C=CC[C@@H](CC(=O)N[C@@H](CO)Cc1ccccc1)C(=O)N1CCC[C@@H]1COC(=O)[C@@H](CC=C)NC(=O)OCC1c2ccccc2-c2ccccc21`, the cytotoxicity call was “inactive”.
